In PubChem BioAssay AID489025 (Southern Research Specialized Biocontainment Screening …, 2010):
The whole screen tested about 2,300 compounds, of which about 790 (34%) were called active. No rule for the calls is given here. This is one part of the list. Results with a measured potency or affinity are listed apart.

assay: THP-1 cell cytotoxicity, dose response, cytotoxicity control for non-replicating M. tuberculosis project (AID 489025); conditions: THP-1 cell viability; series mostly up to 40 µM

SMILES	outcome
Cc1cc2n(n1)SC(Nc1ccccc1)N2 (configuration not stated)	inactive
c1ccc2[nH]c(NC3=NCCC3)nc2c1	inactive
O=C(COC(=O)c1cc(Br)ccc1Cl)NC1CCCC1	inactive
COC(=O)COc1ccc2c(-c3cccc([N+](=O)[O-])c3)cc(=O)oc2c1	inactive
O=C(CN1CCC(NC(=O)c2cccc(F)c2)CC1)Nc1ccc(Br)cc1	inactive
NC(=O)C1(N2CCCCC2)CCN(C2CC(=O)N(CCc3ccccc3)C2=O)CC1 (configuration not stated)	inactive
c1ccc(OCc2nn3c(-c4ccccn4)nnc3s2)cc1	inactive
c1ccc(OCc2nnc3sc(-c4cccs4)nn23)cc1	inactive
CCOC(=O)Cn1cc(C#N)c2cccc(CC)c21	inactive
Cc1occc1C(=O)N/N=C/C(Br)=C\c1ccccc1	inactive
O=C(O)c1ccccc1-c1ccccc1C(=O)Nc1nc2ccccc2s1	inactive
Cc1oc(=O)c(NC(=O)c2ccccc2)cc1C(=O)c1ccccc1	inactive
O=C(COC(=O)c1cc(Br)ccc1O)Nc1ccc2c(c1)OCO2	inactive
O=C(COC(=O)c1ccc(O)cc1O)c1ccc2c(c1)OCO2	inactive
COc1ccc(OC(=O)c2cc3ccccc3o2)cc1	inactive
CCCC(O)(CCC)C(=O)NNc1ccc(C)cc1	inactive

SMILES	outcome
O=c1[nH][nH]c(-c2ccccc2O)c1C(C[N+](=O)[O-])c1cccc(Cl)c1 (configuration not stated)	inactive
O=C(CN1CCC(Cc2ccccc2)CC1)NC(=O)NC1CCCCC1	inactive
C[C@@H]1CN=C2N(CCNC(=O)CCC3CCCCC3)[C@H](Cc3ccc(O)cc3)CN21	inactive
CCCC(=O)N1CCC(Cc2ccccc2)CC1	inactive
CC(C)[C@H]1CN=C2N(C[C@H](C)NC(=O)CCC3CCCCC3)[C@H](Cc3ccc(O)cc3)CN21	inactive
O=C(c1ccccc1)C1CN(Cc2ccccc2)CCC1(O)c1ccccc1 (configuration not stated)	inactive
CC(C)CNc1nc(=S)nc(N(C)C)[nH]1	inactive
O=C(COc1ccc(Br)cc1)Nc1ccc([N+](=O)[O-])cn1	inactive
COc1ccc(Cc2nnc(-c3ccccc3)o2)cc1	inactive
CCn1nnc(NC(=O)c2sc3ccccc3c2Cl)n1	inactive
O=C(Nc1nccs1)c1sc2ccccc2c1Cl	inactive
NC1CCN(c2c(F)cc3c(=O)c(C(=O)O)cn(C4CC4)c3c2Cl)C1 (configuration not stated)	inactive
Cc1ccc(NC(=O)COC(=O)C(NS(=O)(=O)c2ccc(Cl)cc2)C(C)O)cc1C (configuration not stated)	inactive
CCOCCOC(=O)c1ccc(NC(=O)C2COc3ccccc3O2)cc1 (configuration not stated)	inactive
CCc1ccccc1NC(=O)C1COc2ccccc2O1 (configuration not stated)	inactive
CCOC(=O)c1cc2cc3ccccc3cc2oc1=O	inactive
